Most compounds without a hit are left out; they make up all but 4.3% or so of the library.
FAS TE block: inhibitors of human fatty acid synthase thioesterase domain; 0.67% of 360,000 active; recombinant FAS-TE, OMFH fluorogenic substrate, fluorescence endpoint; AID 602261; inhibition, % at 15 µM; P49327;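 active = compounds whose normalised, plate-corrected inhibition of enzyme fluorescence in the single-dose primary screen is 50% or more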;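 note: 0% = DMSO with enzyme and 100% = substrate without enzyme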
ADAM17 inh: ADAM17 inhibition, QFRET primary screen | P78536 | recombinant ADAM17, EDANS/DABCYL FRET peptide cleavage | inhibition, % at 6.95 µM | 0.83% of 370,000 active | AID 720648;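 active = inhibition above the mean of compounds lying between control limits plus 3 SD, set per campaign, cut at about 8.5% in these data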;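 note: 0% = DMSO-only wells as the low control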
ADAM10 inh: inhibits human ADAM10 | AID 720582 | O14672 | inhibition, % at 7 µM | recombinant ADAM10, EDANS/DABCYL FRET peptide cleavage, 3 h | 0.62% of 370,000 active;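 active = inhibition above a per-campaign cutoff equal to the mean of compounds falling between control-based bounds plus 3 SD, cut at about 20% in these data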;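 note: 0% = DMSO wells while the 100% control is not disclosed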
Target sequence (O14672 214-748 limits assumed): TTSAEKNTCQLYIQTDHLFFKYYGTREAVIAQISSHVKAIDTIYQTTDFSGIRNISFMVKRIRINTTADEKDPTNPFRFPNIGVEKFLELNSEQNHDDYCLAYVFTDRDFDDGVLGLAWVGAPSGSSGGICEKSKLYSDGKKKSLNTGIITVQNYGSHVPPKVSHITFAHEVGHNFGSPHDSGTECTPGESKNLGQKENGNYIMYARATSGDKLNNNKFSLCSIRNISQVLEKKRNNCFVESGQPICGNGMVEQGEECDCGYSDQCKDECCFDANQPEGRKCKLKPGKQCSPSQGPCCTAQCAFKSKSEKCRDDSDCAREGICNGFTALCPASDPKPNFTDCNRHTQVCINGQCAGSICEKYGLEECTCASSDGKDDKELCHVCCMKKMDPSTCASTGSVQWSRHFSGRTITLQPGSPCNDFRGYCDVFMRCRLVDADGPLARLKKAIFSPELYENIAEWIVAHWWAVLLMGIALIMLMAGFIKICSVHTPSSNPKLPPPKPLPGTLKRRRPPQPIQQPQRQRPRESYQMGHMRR
GRIN3A LBD mod: NR3A (human) ligand-binding domain modulation; Tm shift relative to glycine control, % at 25 µM; 2.5% of 340,000 active; NR3A LBD differential scanning fluorimetry, Tm shift; 0% = protein alone, 100% = glycine-bound protein;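 active = melting temperature shift of at least 10% of the positive control shift, at one fixed dose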
sPLA2-III inh: Inhibits HGIII-sPLA2 liposome hydrolysis, primary screen | Q9NZ20 | QFRET BODIPY PC-A2 liposome hydrolysis, fluorescence | inhibition, % at 12.2 µM | 0.56% of 370,000 active | AID 743126;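 active = inhibition above mean plus 3 SD of compounds lying within the high and low control bounds, cut at about 19% in these data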;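 note: 0% = median of test compound wells and 100% = no enzyme DMSO wells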
hGIII sPLA2 conf: human GIII-sPLA2 inhibition, confirmation. shares compounds with sPLA2-III inh. recombinant hGIII-sPLA2, BODIPY PC-A2 QFRET fluorescence. inhibition, % at 12.2 µM. 34% of 2,000 active;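 active = mean inhibition across triplicates above the hit cutoff set in the earlier primary screen, cut at about 19% in these data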;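 note: 0% = enzyme with DMSO and 100% = DMSO wells lacking enzyme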
535nm interf: optically interferes with 535nm fluorescence in sPLA2 counter-screen; BODIPY FL product fluorescence interference, QFRET; inhibition, % at 12.2 µM; shares compounds with sPLA2-III inh; 8.5% of 2,000 active;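 active = average inhibition above the solvent-only control mean plus 3 SD, cut at about 6% in these data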;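 note: 0% = DMSO with substrate plus product and 100% = DMSO with substrate alone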
535nm interf DR: counter-screen for HGIII-sPLA2 inhibitors: 535nm fluorescence interference, dose response | shares compounds with sPLA2-III inh | BODIPY FL product fluorescence interference, cell-free | IC50, µM | 240 tested, under 10 active;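 active = IC50 at or below 10 µM; inactive = IC50 above 10 µM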
* hit, by the source's call; i = inactive; . = no result shown.

SMILES	FAS TE block	ADAM17 inh	ADAM10 inh	GRIN3A LBD mod	sPLA2-III inh	hGIII sPLA2 conf	535nm interf	others
Cc1occc1C(=O)NNC(=S)Nc1ccccc1C(F)(F)F	-9.1	-2.3	-3.2	-3.2	21.4*	26.6*	-4.2
Cc1ccc(Nc2ncccc2C(=O)NCc2cccs2)c(C)c1	23.6	3.3	9.6	7.2	-3.5	.	.
CC(C)(C)c1nc2scc(-c3ccc(Cl)cc3)c2c(=O)o1	-2.0	5.1	-10.1	-0.1	6.7	.	.
CCOC(=O)CCCNC(=O)OCCCN1CCC2(CCC(c3ccccc3)CC2)C1=O (configuration not stated)	.	-3.0	-5.5	.	-7.5	.	.
COc1ccc(CCNC(=O)Nc2nc(C(N)C3CCCCC3)cs2)cc1OC (configuration not stated)	-3.8	-4.6	-5.1	.	22.1*	4.9	-21.8
C[C@H](CO)N1C[C@H](C)[C@@H](CN(C)S(C)(=O)=O)OCc2cn(nn2)CCCC1=O	.	2.3	-5.6	.	1.9	.	.
CCC[C@H]1[C@@H](NCC2CCCCC2)CC[C@@]23CCCN2C(=O)CCC[C@@H]13	.	1.7	-0.4	.	9.8	.	.
CCCCOc1ccc(C(C)NC(=O)C2CCCN(S(=O)(=O)CCC)C2)cc1 (configuration not stated)	-6.4	3.7	-10.9	-2.9	19.5*	-4.4	-19.0
CCOC(=O)N1C(=O)C[C@](Sc2ccc(OC)cc2)(C(=O)N(C)C)[C@H]1c1ccc(OC)cc1	.	-2.2	-9.8	.	2.8	.	.
S=C(NCCc1ccccc1)Nc1ncccn1	1.8	0.1	-2.2	0.4	19.6*	10.2	-3.1
CCN(CC)CCNC(=S)Nc1ccc(Cl)cc1	-4.7	-5.7	-8.1	1.3	21.2*	13.4	-6.8
O=C(Cc1ccc(Cl)c(Cl)c1)Nc1ccc(S(=O)(=O)Nc2ccon2)cc1	.	-6.7	-5.3	.	-36.1	.	.
NC(c1ccccc1)c1csc(NC(=O)NCCc2ccccc2)n1 (configuration not stated)	-1.5	-0.7	-13.5	.	25.1*	-1.5	-7.7
Cc1ccccc1CSCC(=O)NNC(=S)NCC1CCCO1 (configuration not stated)	2.4	2.0	2.2	-3.3	23.9*	19.1	3.7
CCNc1nc(NCC)nc(OCCOC(=O)Nc2ccccc2)n1	-8.8	4.9	-6.5	-0.7	19.4*	-5.2	-5.9
CCN(C(=O)COC(=O)c1ccc(Sc2ncn[nH]2)c([N+](=O)[O-])c1)c1ccccc1	.	-0.5	-1.2	.	-25.0	.	.
O=C(CCC(=O)N1CCN(C2c3ccccc3-c3ccccc32)CC1)Nc1nnc(C(F)(F)F)s1	.	0.2	2.3	.	0.6	.	.
COc1ccccc1C/C(N)=N/OC(=O)c1cccc([N+](=O)[O-])c1	29.1	-5.6	2.5	0.7	-5.1	.	.
N#C/C(=C\c1cccc([N+](=O)[O-])c1)C(=O)NCc1cccnc1	11.8	-3.8	-17.4	-2.6	17.9	.	.
O=C(CSc1nc2[nH]ncc2c(=O)[nH]1)NCc1ccc(F)cc1	-8.2	2.3	1.0	0.8	95.9*	4.7	-4.1
Cc1[nH]c2ccccc2c1/C=N/NC(N)=S	-4.9	-2.8	-3.7	-1.5	20.9*	16.6	0.5
O=C(NNC(=S)Nc1ccccc1Cl)c1ccccc1Cl	-3.4	1.5	7.8	-10.3	25.6*	34.6*	4.7	535nm interf DR=>122
Cc1ccc(C)c(NC(=O)Cn2nnc(-c3ccncc3)n2)c1	.	-2.5	0.9	.	12.9	.	.
O=C(C[n+]1ccc(/C=N/O)cc1)N1CCCCC1	-8.1	-3.5	-5.0	1.5	21.9*	-4.5	-3.1
O=C1CC(SC(=Nc2ccccc2)Nc2ccccc2)C(=O)N1c1ccc(Cl)cc1 (configuration not stated)	28.4	0.3	1.5	9.3	-6.7	.	.
SMILES	FAS TE block	ADAM17 inh	ADAM10 inh	GRIN3A LBD mod	sPLA2-III inh	hGIII sPLA2 conf	535nm interf	others
O=c1c2cc([N+](=O)[O-])cc([N+](=O)[O-])c2[nH]n1-c1ccccc1	12.8	-1.5	-8.9	8.3	20.9*	26.8*	5.0
Cc1nnsc1C(=O)N/N=C/c1ccc2ccccc2c1O	11.9	-6.7	-5.3	-4.3	37.7*	21.0*	1.6
COC(=O)[C@]12C[C@H](CC(=O)NCc3cccs3)C(=O)N(Cc3ccco3)C1=C[C@H](C1CCCC1)O[C@@H]2C	.	0.8	-0.3	.	-13.9	.	.
Cc1ccccc1Nc1ccc([N+](=O)[O-])cn1	10.6	-2.9	-4.9	0.1	15.1	.	.
CCOC(=O)c1cccc(NC(=O)CN(C)S(=O)(=O)c2ccc(Cl)s2)c1	.	1.9	4.7	.	-23.0	.	.
CCCc1nc(SCC(=O)Nc2nnc(SCC)s2)c2c(=O)n(C)c(=O)n(C)c2n1	-8.9	-0.9	-0.8	-1.5	-0.5	.	.
COc1ccc(S[C@]2(C(=O)N3CCOCC3)CC(=O)N(C(=O)c3ccccc3)[C@@H]2c2ccc(OC)cc2)cc1	.	2.5	-0.2	.	-7.1	.	.
Nc1c(C(=O)NCC(O)c2ccccc2)cnn1-c1ccccc1 (configuration not stated)	.	-0.7	-5.9	.	2.5	.	.
Cc1cccc(NC(=S)NNC(=O)c2ccccc2Br)c1	-8.3	2.9	13.1	-3.3	31.1*	25.8*	2.3
Cn1c2ccccc2c(=O)c2c(=O)n(C3CCCCC3)c(-c3ccco3)nc21	-5.8	-4.3	-10.6	-2.4	27.9*	12.2	-42.3
COC(=O)c1c(C)cc(C)n2c1nc1ccccc12	-6.7	-178.3	-451.4	0.2	22.3*	6.1	-6.4
CC(C)C1Cc2[nH]c(=S)[nH]c(=O)c2C(c2ccc(Cl)cc2)O1 (configuration not stated)	8.1	-3.7	-0.8	.	19.8*	4.7	-12.2
O=C(NN=Cc1ccc(Cl)cc1Cl)c1ccccc1	5.1	-1.9	-1.0	.	-1.0	.	.
CC(C)N=C1NN=C(c2cccs2)C(CC(=O)O)S1 (configuration not stated)	-5.5	-0.8	-15.6	2.1	20.1*	0.5	-5.2
COc1ccc(Cl)cc1C(Nc1cccnc1)c1ccc2cccnc2c1O (configuration not stated)	-4.6	6.3	7.5	-1.8	31.4*	35.0*	-3.0	535nm interf DR=>122
CC(C1CC2CCC1C2)N1CC(O)=C(c2nc3ccccc3[nH]2)C1=N (configuration not stated)	5.4	-5.0	-7.1	1.1	27.6*	20.7*	-3.6
CC(C)(C)N1Cc2nnn(Cc3ccccc3)c2-c2cc(N3CCCC3)ccc2S1(=O)=O	.	-16.3	-48.9	.	6.3	.	.
Fc1cccc(NC(=S)Nc2cccc3ccccc23)c1	2.8	-57.4	-210.7	-4.9	6.5	.	.
CC(C)n1c(=S)[nH]c2scc(-c3cccs3)c2c1=O	4.1	4.0	10.4	-0.8	23.4*	47.7*	9.6*
COc1cc(OC)cc(-c2c(-c3cccs3)c3cc(-c4ccc5[nH]ccc5c4)ccc3n2C)c1	43.5	-44.1	-168.3	4.5	20.1*	36.5*	8.7*
Cc1cc(C)c(S(=O)(=O)n2nc(C)c(Br)c2C)c(C)c1	1.4	0.4	1.5	1.3	19.3*	3.4	-1.5

From PubChem
